Experimental data from ChEMBL document CHEMBL3988442, “University of Dundee, Small-Polar-MMV Screening Library” (2021).
The campaign covered roughly 69,000 compounds. About 950 (1.4%) showed an effect of 50% or more. For the sample, strong results were picked, then their nearest neighbours and some compounds at random.

Each molecule was assayed on Mycobacterium tuberculosis (assay: Cornell M. t heat shock assay; also: in the data most compounds retested in dose-response had high values).
Format: functional, organism-based
Parameters: dose or concentration left out as unconfirmed

Compound	Percent Effect
CN(C)C[C@@H]1CN(C2CCN(c3ccccc3Cl)CC2)C[C@@H]1CO	-0.06241%
O=C(Nc1c(N2CCCC2)cccc1N1CCCC1)c1ccccn1	104.6%
Cl.O=C(Nc1nc2c(s1)CNCC2)NC1CCCC1	102.9%
Cc1ccc(OCc2nc(CNCCn3cccn3)cs2)cc1	94.11%
Cc1cnnn1Cc1ncn2c1CN(Cc1cccs1)CCC2.O=C(O)C(F)(F)F	1.772%
CN(C)C(=O)CN1C(=O)CCC12CCN(Cc1ccsc1)CC2.O=C(O)C(F)(F)F	-0.1041%
O=C(O)C(F)(F)F.O=C(O)C(F)(F)F.c1cncc(-c2ncnc3c2CCN(Cc2cccs2)CC3)c1	-18.81%
Cn1ncc2c1C(COCC1CC1)N(Cc1ccoc1)CC2.O=C(O)C(F)(F)F.O=C(O)C(F)(F)F (centres undefined)	-34.45%
CC(C)c1nn(C)c(N(C)C)c1CNC1CCOc2c(F)cccc21.Cl (centres undefined)	0.8128%
COc1ccc(Cl)cc1C(C(=O)O)N(C)Cc1ccon1 (centres undefined)	-13.11%
CN(C)C(=O)N1C[C@@H]2CC[C@H](C1)N(Cc1nnc(-c3ccco3)o1)C2	3.686%
Cc1c(NCc2ccccc2C#N)cccc1S(=O)(=O)NC1CC1	92.24%
O=C(CN1CCCC1c1nc2cc(F)ccc2[nH]1)NCc1ccccn1 (centres undefined)	-20.62%
Cc1ccc(-n2cccn2)cc1S(=O)(=O)N1C[C@@H]2CC[C@H](C1)N(C)C2	23.12%
CN(C)C(=O)CN1CCOCC2(C1)CN(c1ncccn1)CCO2.O=C(O)C(F)(F)F (centres undefined)	-21.69%
Cl.Cl.NCC1[C@H]2CN(Cc3ccccc3F)C[C@@H]12 (some centres undefined)	-12.63%
COCCN(C/C=C/c1ccccc1)Cc1ncc[nH]1	14.48%
Cc1nc(Nc2nncs2)cc(C2CCCN2)n1.Cl (centres undefined)	5.522%
Cc1ccc(C(C)N(C)Cc2nc3c(cnn3C)c(=O)[nH]2)cc1 (centres undefined)	36.86%
Cl.c1cc(CNCc2cccc3c2OCCCO3)cc(Cn2cncn2)c1	-3.738%

Compound	Percent Effect
CC(C)(C)c1nc(CN2CCc3onc(-c4cccc(F)c4)c3C2)no1	31.99%
O=C1CCNc2ccccc2CN1Cc1ccco1	41.47%
CCN1CCC(CC(=O)NCC(O)c2ccc3ccccc3c2)CC1 (centres undefined)	13.11%
Cc1cc(C2CCNCC2)nc(-c2ccsc2)n1.Cl	-13.2%
Cc1ccc(CN2CC[C@H]3OCC[C@@H](C(=O)N4CCCCO4)[C@@H]3C2)o1.O=C(O)C(F)(F)F	-16.6%
CC1(c2ccccc2)CCCN(Cc2cncn2C2CC2)C1 (centres undefined)	105.6%
O=C(O)C(F)(F)F.O=C(c1cscn1)N1CCC2(CN(Cc3ccoc3)C2)C1	-1.882%
CCc1ccc(C(C)NCc2nccn2Cc2ccccc2)o1 (centres undefined)	91.1%
COC[C@@]12CCC[C@@H]1CN(C(=O)Cc1ccccn1)C2.O=C(O)C(F)(F)F	12.87%
Cc1cc(C(F)(F)F)nc(CCNC(C)Cn2ccnc2)n1 (centres undefined)	103.9%
Cc1cc(N2CCC(c3nnc(CN(C)C)n3C3CC3)CC2)ccn1	-0.4086%
O=C(Nc1ccc(=O)n(Cc2ccccc2Cl)c1)C1CC1	42.02%
Cc1ccc2c(c1)C(NC(=O)N(C)C)CC21CCN(CC2CC2)CC1.O=C(O)C(F)(F)F (centres undefined)	-3.475%
CC(=O)Nc1ccc(OCc2noc(C(=O)N3CCCC3)n2)cc1	4.312%
COCc1nn(C(C)C)c2c1CCN(Cc1ccoc1)C2.O=C(O)C(F)(F)F	-50.08%
O=C(O)C(F)(F)F.c1ccc(N2CCCC3(CCN(Cc4ccsc4)C3)C2)nc1 (centres undefined)	-1.694%
Cc1ccc(CN2Cc3nnn(C)c3C(COCC3CC3)C2)s1.O=C(O)C(F)(F)F (centres undefined)	-11.83%
CC(C)c1nnc2n1CCN(Cc1csc(-c3cnn(C)c3)n1)C2	2.86%
Fc1cccc(CN2CCC(c3n[nH]c4ncccc34)CC2)c1F	-15.12%
Cc1cnn(CC2CN(Cc3nc(N)c4ccccc4n3)CCO2)c1 (centres undefined)	8.088%

Compound	Percent Effect
COCC(=O)N1CCC(C)(c2cc(O)[nH]n2)CC1	53.15%
Cc1csc(C(Cc2ccsc2)NC(=O)Cn2cccnc2=O)n1 (centres undefined)	-16.84%
COc1ncc(-c2cc(NC3CCCC3)nc3[nH]ccc23)c(OC)n1	102%
Cc1ccc(CN2CCC3(CC2)C(=O)Nc2ccccc23)s1.O=C(O)C(F)(F)F	0.7618%
Cc1cc(=O)n(CC(=O)NC(C)C)c(Nc2ccc(F)c(C)c2)n1	-7.671%
CCOC(=O)CSc1nnc([C@@H](N)C(C)C)o1.Cl	-3.757%
CC(NCCn1c(=O)oc2ccccc21)c1ccccn1 (centres undefined)	5.47%
Cc1ccc2c(c1)OCCCC2NCc1nccn1Cc1ccccc1 (centres undefined)	101.1%
O=c1cc(CN2C[C@H]3CC[C@@H]2CN(Cc2ccccc2)C3)[nH]c(=O)[nH]1	-10.28%
Cc1cc(C(=O)N2CCN(C)CC2)nn1CC(=O)NCc1ccccn1.Cl	-24.19%
OC(CN(Cc1ccccc1)Cc1ccncc1)c1cccs1 (centres undefined)	-1.892%
Cc1nc(N)c2ccc(C3CCCN3)nc2n1.Cl (centres undefined)	-2.129%
O=C(O)C(F)(F)F.O=C(O)C(F)(F)F.c1cncc(OC[C@]23COC[C@H]2CN(Cc2ccsc2)C3)c1	-29.89%
Cl.c1ccc(CN2CCNCC(Cc3cnccn3)C2)cc1 (centres undefined)	-10.09%
COc1ccccc1N1CCN(C(=O)Cn2nc(C)cc2C)CC1(C)C	8.115%
Cc1noc(C)c1C(=O)N1Cc2ncn(C)c2C(COCC2CC2)C1.O=C(O)C(F)(F)F (centres undefined)	16.79%
CCc1cc(NC2CCN(S(C)(=O)=O)CC2)n2nc(C)c(C)c2n1	105.8%
CC/N=c1\c(NC(=O)C(C)(C)C)c(O)oc2ccccc12	-10.16%
Cc1nc(N2CCCC2)nc2c1CCN(Cc1ccoc1)CC2.O=C(O)C(F)(F)F	64.12%
